# Source: PubChem BioAssay
# In the library only some 28% were active in any assay of this set; here they are far more common.
# CD11b adhes inh: inhibitors of CD11b/CD18 adhesion to fibrinogen, primary screen, K562 cells, luminescence | Integrin beta-2 (Homo sapiens) + Integrin alpha-M (Homo sapiens), P05107+P11215 | ATPlite luminescence; Mn2+ added to activate the integrin | inhibition, % at 10 µM | 93,000 tested, 0.54% active | AID 1497, 2009;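 active = primary inhibition of 50% or more at 10 µM, then 40% or more on retest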
# CYP2C19 act: human CYP2C19 activators, primary screen, biochemical, luminescence; activation factor at 5 µM; recombinant CYP2C19, luciferin-H EGE luminescence; hits give high values; 0 = fully inhibited enzyme, 1 = untreated enzyme; 96,000 tested, under 10 active; AID 1025, 2008;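 active = activation factor of at least 2 at 5 µM in the primary screen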;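 also: 0 = wells with 2.5 mM tranylcypromine and 1 = vehicle-only wells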
# Target sequence (P33261 whole entry, looked up): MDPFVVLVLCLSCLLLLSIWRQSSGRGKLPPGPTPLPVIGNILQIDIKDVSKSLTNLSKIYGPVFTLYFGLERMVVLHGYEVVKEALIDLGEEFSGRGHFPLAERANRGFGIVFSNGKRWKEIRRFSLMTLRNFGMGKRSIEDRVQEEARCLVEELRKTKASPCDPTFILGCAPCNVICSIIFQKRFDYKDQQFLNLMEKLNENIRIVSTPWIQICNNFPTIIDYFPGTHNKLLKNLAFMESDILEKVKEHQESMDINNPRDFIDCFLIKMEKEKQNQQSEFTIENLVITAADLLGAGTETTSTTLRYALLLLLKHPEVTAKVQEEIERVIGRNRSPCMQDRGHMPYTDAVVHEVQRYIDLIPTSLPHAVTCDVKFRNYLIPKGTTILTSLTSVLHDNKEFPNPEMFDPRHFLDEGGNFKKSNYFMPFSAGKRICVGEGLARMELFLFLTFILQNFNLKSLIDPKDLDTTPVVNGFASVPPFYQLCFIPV
# CYP2C9 inhib: blockers of cytochrome P450 2C9 activity – biochemical, luminescence, ADME assay, primary screen; P11712; CYP2C9 Supersomes, luciferin-H conversion; inhibition, % at 5 µM; 96,000 tested, 20% active;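 active = blocking of liver enzyme CYP2C9 beyond about 50% at 5 µM, limit read from the data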
# CYP2C19 inhib: blockers of cytochrome P450 2C19 activity – biochemical, luminescence, ADME assay, primary screen; CYP2C19 Supersomes, luciferin-H EGE luminescence, 30 min; inhibition, % at 5 µM; 96,000 tested, 21% active; AID 778, 2007;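 active = CYP2C19 inhibition above a set limit at 5 µM in the primary screen, cut at about 50% in these data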;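 also: plate controls were negative control wells for no effect and 2.5 mM tranylcypromine positive control for full effect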
# Mac1 fbg enh: enhancers of CD11b/CD18 adhesion to fibrinogen, primary screen, K562 cells, luminescence; Integrin beta-2 (Homo sapiens) + Integrin alpha-M (Homo sapiens), P05107+P11215; ATPlite luminescence; activation, % at 10 µM; 93,000 tested, 0.07% active; AID 1499, 2009;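 active = 10 µM primary screen giving 50% or more activity, confirmed by 40% or more on retest at that dose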
# CYP2C9 activ: human CYP2C9 activators, primary screen, biochemical, luminescence; 96,000 tested, 1.4% active; activation factor at 5 µM; recombinant CYP2C9, luciferin-H conversion; hits give high values; factor 1 = untreated enzyme, 0 = blocked; AID 1024, 2008; Cytochrome P450 2C9 (Homo sapiens), P11712;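 active = activation factor of 2 or more for CYP2C9 at a 5 µM dose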;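 also: 0 = sulfaphenazole-blocked wells and 1 = vehicle-only wells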
# * = called active by the depositor; nt = not tested or not shown.
SMILES,CD11b adhes inh,CYP2C19 act,CYP2C9 inhib,CYP2C19 inhib,Mac1 fbg enh,CYP2C9 activ
COc1ccc2c(c1OC)C(=O)N1c3ccccc3C(=O)N(c3ccccc3)C21 (stereo not given),-51.2,0.8,59.3*,15.5,6.0,0.4
CN(C)S(=O)(=O)c1ccc(-c2cn3ccccc3n2)cc1,10.9,0.9,54.0*,12.5,-4.0,0.5
COc1ccc(-c2noc(CSc3nc4sc(C)c(C)c4c(=O)n3-c3ccccc3)n2)cc1,4.8,nt,nt,nt,16.0,nt
Cc1ccc(S(=O)(=O)Nc2ccc(S(=O)(=O)Nc3ncccn3)cc2)cc1,9.9,0.7,48.7,27.3,0.5,0.5
C=CCn1c(SCc2c(C)noc2C)nc2sc(C)c(C)c2c1=O,-1.0,0.8,56.4*,19.6,-2.8,0.4
O=C(CCCSc1nc2ccccc2[nH]1)NCc1ccccc1Cl,2.0,nt,nt,nt,1.3,nt
CN1CCc2nc(NC(=O)c3cccc(OC(F)F)c3)sc2C1,-50.2,0.8,-3.3,21.5,-1.8,1
Cc1ccc(-n2nnnc2SCC(=O)NCCC2=CCCCC2)c(C)c1,5.0,0.3,80.4*,71.0*,2.3,0.2
O=C1C2C3C=CC(C3=C(c3ccccc3)c3ccccc3)C2C(=O)N1Cc1ccccc1 (stereo not given),-22.0,0.5,-14.0,54.3*,2.5,1.1
Cc1cc[n+]2c3c(cccc13)CCC2,22.7,1,4.7,4.8,-0.2,1
C=C(C)C1Cc2c(C)nn(-c3nc(C)cc(C)n3)c2C1 (stereo not given),8.0,1.1,0.9,-12.7,-1.6,1
O=C(OCCN=C1NS(=O)(=O)c2ccccc21)c1ccncc1,-3.8,1.2,77.6*,-18.6,-2.8,0.2
CCSc1nnc(NC(=O)c2nn(C(C)C)c(=O)c3ccccc23)s1,-22.7,0.9,16.3,6.6,6.0,0.8
COc1ccc(C(C)=O)cc1COC(=O)Cc1n[nH]c(=O)c2ccccc12,-32.3,0.6,43.5,41.6,0.2,0.6
CNC(=O)CC(C(=O)O)c1ccc(OCC(C)C)cc1 (stereo not given),7.6,1.1,-12.7,-13.6,-3.7,1.1
COc1cc2cc(C(c3nnnn3C(C)(C)C)N3CCC(C)CC3)c(=O)[nH]c2cc1OC (stereo not given),-4.0,0.8,32.7,15.4,-2.0,0.7
O=C(Nn1c(=S)[nH]c2ccccc2c1=O)c1ccncc1,6.8,0.1,18.2,85.3*,-2.1,0.8
O=C(CCS(=O)(=O)c1ccc(Cl)cc1)N1CCN(c2ccccc2F)CC1,7.6,0.8,12.6,17.5,-1.9,0.9
O=C(Nc1ccccn1)NC(C(F)(F)F)C(F)(F)F,-3.3,1,-7.2,3.5,-2.4,1.1
Cc1cccc(NC2=NCC(=O)N2CCc2ccccc2)c1,nt,1,2.3,-3.2,nt,1
COc1cc(Cn2c(-c3nonc3N)nc3ccccc32)ccc1C,1.1,0.6,74.3*,41.5,-1.6,0.3
COC(=O)c1ccc(C)c(NC(=O)CCSc2ccccc2)c1,-1.9,0.7,55.4*,29.4,9.4,0.4
Cc1ccc2nc(-c3ccc(NC(=O)CN(c4ccccc4C)S(C)(=O)=O)cc3)sc2c1,15.2,0.1,20.5,92.4*,59.1,0.8
Cc1ccc(C(=O)NCc2ccc3c(c2)OCO3)cc1S(=O)(=O)N1CCCCC1,nt,0.5,81.0*,51.1*,nt,0.2
CCCCNC(=S)NNC(=O)c1ccoc1C,nt,0.6,3.2,35.4,nt,1
SMILES,CD11b adhes inh,CYP2C19 act,CYP2C9 inhib,CYP2C19 inhib,Mac1 fbg enh,CYP2C9 activ
CCCSc1nc(N)nc(-c2cccs2)c1C#N,nt,0.6,72.6*,40.4,nt,0.3
CCOC(=O)c1ccc(COC(=O)c2cc3ccccc3oc2=O)o1,4.3,0.5,8.5,52.2*,0.0,0.9
CC(C)CCn1c(SCc2ccc(Cl)cc2)nc2c1c(=O)[nH]c(=O)n2C,-9.3,0.5,78.8*,51.4*,-1.1,0.2
COc1ccc2[nH]c(=O)c(COC(=O)c3ccco3)cc2c1,-22.3,0.9,7.9,12.9,5.1,0.9
Cc1ccc(C(=O)Oc2ccccc2N2C(=O)C3CCCCC3C2=O)cc1 (stereo not given),15.3,0.9,33.6,7.5,0.2,0.7
O=C(Cc1cccs1)Nc1nc2c(ccc3ccccc32)s1,-4.3,0.6,63.7*,40.8,8.7,0.4
COC(=O)c1sc(NC(=O)c2ccco2)nc1C,-7.4,0.9,17.6,7.7,-1.6,0.8
Cc1ccccc1-c1c(C)oc2cc(O)ccc2c1=O,-2.7,0.8,-115.6,21.9,-3.7,2.2*
Cc1cc(C)cc(-n2nnnc2SCC(=O)Nc2cccc(NC(=O)c3ccco3)c2)c1,-19.0,0.6,34.4,36.2,10.1,0.7
Cc1ccc(S(=O)(=O)c2c(COC(=O)c3ccc(Cl)cc3)c(-c3ccccc3)nn2C)cc1,-17.2,0.3,51.9*,66.9*,-4.8,0.5
COCCN(Cc1cc2cccc(C)c2[nH]c1=O)C(=O)c1ccccc1,8.1,0.6,17.6,42.8,0.7,0.8
COc1ccc2[nH]c(=O)c(CN(Cc3ccc(C)cc3)Cc3nnnn3CC3CCCO3)cc2c1 (stereo not given),9.8,0.4,84.3*,60.5*,1.7,0.2
Nc1c(-c2cccc(Cl)c2)cnn1-c1cccc(C(F)(F)F)c1,-0.1,0.8,-25.4,23.5,1.6,1.3
Cn1c(=O)c2c(nc(CN3CCC(C(N)=O)CC3)n2CCCc2ccccc2)n(C)c1=O,-2.4,0.4,70.7*,59.3*,0.1,0.3
O=C(CSc1nnnn1-c1cccc(Cl)c1)Nc1ccc2c(c1)CCC2,2.1,nt,nt,nt,-0.8,nt
N#CC1=C(N)C(C#N)(C#N)C2(C(=O)Nc3ccccc32)C2CCCC=C12 (stereo not given),-3.0,0.6,55.3*,35.2,-4.4,0.4
COc1cc(CC(=O)Nc2ccc(S(=O)(=O)N(C)C)cc2)cc(OC)c1OC,4.3,0.9,44.0,5.4,1.0,0.6
O=S(=O)(Nc1nnc(-c2ccccc2)s1)c1ccc(Cl)cc1,86.1*,0.2,98.7*,82.7*,-9.5,0
O=c1c2cnn(-c3ccccc3)c2ncn1Cc1cccc(Cl)c1,-24.3,1.1,2.5,-10.3,-0.1,1
COc1ccc(N(CC(=O)NC(C)(C)C)S(=O)(=O)c2ccccc2)cc1OC,1.3,0.9,10.0,6.9,-2.7,0.9
